Screens as filed in PubChem BioAssay.
ADAM10 inh: ADAM10 inhibition, QFRET primary screen | recombinant ADAM10, EDANS/DABCYL FRET peptide cleavage, 3 h | inhibition, % at 7 µM | hit rate 0.62% among 370,000;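 active means inhibition above a per-campaign cutoff equal to the mean of compounds falling between control-based bounds plus 3 SD, cut at about 20% in these data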;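 further: 0% = DMSO wells while the 100% control is not disclosed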
FAS TE block: FAS thioesterase (human) inhibition; AID 602261; recombinant FAS-TE, OMFH fluorogenic substrate, fluorescence endpoint; inhibition, % at 15 µM; hit rate 0.67% among 360,000; P49327;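 active means compounds whose normalised, plate-corrected inhibition of enzyme fluorescence in the single-dose primary screen is 50% or more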;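 further: 0% = DMSO with enzyme and 100% = substrate without enzyme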
ADAM17 inh: ADAM17 inhibition, QFRET primary screen | P78536 | recombinant ADAM17, EDANS/DABCYL FRET peptide cleavage | inhibition, % at 6.95 µM | hit rate 0.83% among 370,000;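 active means inhibition above the mean of compounds lying between control limits plus 3 SD, set per campaign, cut at about 8.5% in these data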;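 further: 0% = DMSO-only wells as the low control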
proKLK7 act: activators of human kallikrein-7 zymogen | P49862 | activation, % at 7 µM | purified proKLK7, EDANS-DABCYL substrate fluorescence; 100% is mature enzyme control, 0% vehicle | AID 652039 | hit rate 0.9% among 370,000;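 active means activation above the mean of all tested compounds plus 3 SD, computed per campaign excluding outliers beyond control limits, cut at about 13% in these data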
NR3A LBD binder: NR3A (human) ligand-binding domain modulation. hit rate 2.5% among 340,000. NR3A LBD differential scanning fluorimetry, Tm shift; 0% = protein alone, 100% = glycine-bound protein. AID 1259313. Tm shift relative to glycine control, % at 25 µM;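 active means melting temperature shift of at least 10% of the positive control shift, at one fixed dose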
KLK7 act conf: proKLK7 activation, confirmation. purified proKLK7, EDANS-DABCYL substrate fluorescence; scaled: vehicle 0, mature enzyme 100. AID 686949. activation, % at 7 µM. hit rate 68% among 3,200. shares compounds with proKLK7 act;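 active means activation, as change over the incubation, above the mean of all tested compounds plus 3 SD, cut at about 13% in these data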
EDANS interfere: optically interferes with EDANS-DABCYL signal, flagging KLK7 hits. shares compounds with proKLK7 act. EDANS-DABCYL substrate fluorescence interference, no enzyme, 4 h; solvent 0%, active enzyme control 100%. activation, % at 7 µM. hit rate 80% among 3,200. AID 686952;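 active means activation above the all-compound mean plus 3 SD, ignoring values outside control-based bounds, cut at about 4.8% in these data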;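 further: value is the 4 h activation minus the activation read at time zero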
K7 EDANS ctr: EDANS fluorescence interference in dose response, no enzyme; shares compounds with proKLK7 act; EDANS-DABCYL peptide fluorescence interference; EC50, µM; hit rate 20% among 250;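 active means compounds that raise the fluorescence signal in this interference counterscreen, with EC50 at or below 10 µM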;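 further: intact quenched peptide substrate alone read at 355 nm excitation and 520 nm emission; signal is fluorescence gain from T0 to T4 after four hours at room temperature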
Starred values were filed as active, the others as inactive; i = inactive; . = no result given. Hits are enriched below; roughly 4.6% of the tested compounds scored in any of these assays.

SMILES	ADAM10 inh	FAS TE block	ADAM17 inh	proKLK7 act	NR3A LBD binder	KLK7 act conf	EDANS interfere	others
CC[C@@H]1C(c2cccc(Cl)c2)=NN(c2ccc(Br)cc2)[C@H]1C(=O)N1CCOC1=O	.	42	.	.	4	.	.
CC(C)(C)OC(=O)N[C@H]1C=C[C@@H](CC(=O)OCC(F)(F)F)C1	-6	.	-2	0	.	.	.
CC(C)CC1=NN2C(=N)/C(=C\c3coc4ccccc4c3=O)C(=O)N=C2S1	-112	-37	-39	24*	-2	24*	23*
COc1ccccc1C1C=C(c2ccc(C)cc2)Nc2nnnn21 (stereo unspecified)	-88	3	-33	19*	5	22*	17*	K7 EDANS ctr=i
CN(C)c1ccccc1-c1cc(NC=O)c2ncc(-c3cccc(C(F)(F)F)c3)n2c1	-95	-160	-30	107*	.	178*	144*
CCCCN1CCS(=O)(=O)N(Cc2ccc(Cl)cc2)C(C(=O)OC)C1 (stereo unspecified)	-4	.	-5	0	.	.	.
CCc1nnc(NC(=O)CSc2nc(C)cc(C)c2C#N)s1	-337	14	-115	14*	-3	82*	80*
FC(F)(F)c1ccc2c(c1)NCC1CCCN21 (stereo unspecified)	-283	5	-92	68*	1	46*	47*
Cn1c(=O)c2cc(NC(=O)CCc3cccnc3)ccc2n1Cc1ccc(F)cc1	i	-2	-401	13*	.	7	14*
CCOC(=O)CC(=O)CSc1nc(-c2cccnc2)ccc1C#N	-137	-6	-44	84*	0	286*	286*
CC(C)(C)NC(=O)Nc1ccc2nccnc2c1	i	-4	-493	64*	-1	70*	77*
O=C(c1cc(-c2cccs2)on1)N1CCN(c2ccccc2)CC1	.	10	.	.	0	.	.
CCOc1ccccc1-c1cnc(NC)cn1	i	-11	-374	15*	.	31*	28*
CCOC(=O)Cc1c(C)c2ccc(N(CC)CC)cc2oc1=O	i	-14	i	76*	4	-7	-26
CCC(C)C(NS(=O)(=O)c1ccc(C)cc1)C(=O)Oc1ccc2c3c(c(=O)oc2c1)CCC3 (stereo unspecified)	-482	35	-173	21*	-11	43*	37*	K7 EDANS ctr=>70
CC(=O)C1(C(=O)NC2CCCC2)CC(c2ccccn2)=NO1 (stereo unspecified)	2	.	-3	-1	.	.	.
CCCCNC(=O)COC(=O)c1c2c(nc3ccccc13)/C(=C/c1cccs1)CC2	-26	12	-10	-1	1	.	.
CCCc1cc(=O)oc2c3c(cc(OCC(=O)N4CCC(C(=O)O)CC4)c12)OC(C)(C)CC3	i	-1	i	65*	.	77*	76*
CCCC1NC(C(=O)O)Cc2c1[nH]c1ccccc21 (stereo unspecified)	-323	-3	-117	13*	2	8	7.6*
COc1cc(-c2c(C(=O)c3ccccc3)[nH]c(N)c2C(=O)NCCc2c[nH]c3ccccc23)ccc1F	16	.	7	-1	.	.	.
Cc1sc(-c2ccccn2)nc1OC(=O)c1ccc(F)cc1F	3	6	0	14*	-1	23*	23*
Cc1cc(-c2ccc(F)cc2)nc2cc(C(N)=O)nn12	-217	-5	-81	9	0	.	.
CCOc1ccc(-n2c(COc3ccc(C)cc3)nnc2SCC(=O)Nc2ccc(F)c(F)c2)cc1	12	.	3	0	.	.	.
Cc1oc2c(C)c(O)ccc2c(=O)c1N1C(=O)c2ccccc2C1=O	-103	-13	-28	69*	1	99*	103*
O=C(CSc1ccccc1)NC1CCCCN(Cc2cccc(Cl)c2)C1=O (stereo unspecified)	0	.	0	0	.	.	.
SMILES	ADAM10 inh	FAS TE block	ADAM17 inh	proKLK7 act	NR3A LBD binder	KLK7 act conf	EDANS interfere	others
COc1ccccc1CNC(=O)NCCCN1CCN(c2ccc(F)cc2)CC1	-12	.	1	0	.	.	.
CCCCNC(=O)C[C@H]1C[C@@]2(C(=O)OC)C(=C[C@H](C(C)C)O[C@@H]2C2CC2)N(Cc2ccccc2)C1=O	-7	.	-2	0	.	.	.
CCOC(=O)CNc1c(-c2ccc(Cl)cc2)nc2cnccn12	i	-5	i	65*	2	77*	80*
CCS(=O)(=O)N(C)C[C@@H]1OCc2ccccc2-c2c(n(C)c3ccccc23)C(=O)N([C@H](C)CO)C[C@@H]1C	-21	.	-2	-1	.	.	.
Cc1ccc(S(=O)(=O)NC(CC(C)C)C(=O)Oc2ccc3c4c(c(=O)oc3c2)CCC4)cc1 (stereo unspecified)	i	45	i	49*	-6	90*	77*
CCN(CC)C(=O)c1cc2c(=O)n3cccc(C)c3nc2n1C	i	-5	-197	22*	0	15*	21*
N#Cc1nc(/C=C/c2ccccc2)oc1NCCCN1CCOCC1	i	-2	i	32*	-1	75*	71*
CCCCN(CCCC)CCn1cnc2c([nH]c3ccc(OC)cc32)c1=O	i	-4	-144	7	4	.	.
CCCCCN1CCCCC(NC(=O)c2ccc(F)c(F)c2)C1=O (stereo unspecified)	-6	.	-6	1	.	.	.
CCCCN(C)CCNC(=O)c1cc2c(-c3cccc(OC)c3)nn(C)c2s1	-198	0	-95	13*	1	10	15*
NC(=O)c1cccc2cc3ccccc3cc12	i	-3	-447	53*	-2	65*	72*
C[C@H](O)[C@@H]1C(=O)N2CCc3c([nH]c4ccccc34)[C@@H]2C[C@@H]1N(C)C(=O)Nc1ccc(Br)cc1	i	.	-191	37*	.	2	4
CCOC(=O)CCc1c(C)c2ccc(OCC(=O)N(CC)CC)c(C)c2oc1=O	i	-6	-200	3	0	.	.
Cc1ccc(COn2c(-c3ccc(Cl)cc3)nc3ccc([N+](=O)[O-])cc32)cc1	-3	18	-1	0	0	.	.
O=C(NCC1CCN(C(=O)C(=O)c2cc3ccccc3o2)CC1)c1ccc2c(c1)OCCCO2	-10	.	-3	0	.	.	.
CC(=O)Nc1c(-c2ccccc2)nc2ncccn12	i	-10	-287	22*	0	60*	57*
COCCCn1c(C(=O)N2CCOCC2)cc2c(=O)n3cccc(C)c3nc21	i	2	-410	19*	1	17*	18*
CCCN(CCC)CCNC(=O)CCC(=O)Nc1ccc2nc(N3CCOCC3)cc(C)c2c1	i	-5	i	57*	-2	153*	144*
